Many of the other results were omitted from the sample, so hits are more common in it than they were.
Shiga inhibitor – blocks Shiga toxin action in Vero cells; Vero cells, Shiga toxin protein synthesis inhibition reporter; inhibition, % at 38.7 µM; 290,000 compounds, 9.2% hits; in the data active means inhibition mostly above about 28%, no sharp cut-off; inactive means mostly below about 43%; further: 0% is about no effect
Cycloheximide cs – affects cycloheximide protein synthesis inhibition readout, counter-screen; cell reporter, cycloheximide protein synthesis inhibition counterscreen; AID 2314; max response, %; 300,000 compounds, 12% hits; in the data active means max response mostly above about 13%, no sharp cut-off; inactive means mostly below about 14%; further: read at 38.3 µM for the half of the compounds with a filed dose; 0% is about no effect
SARS PLpro yeast – blocks SARS-CoV papain-like protease in a yeast assay; Potency, µM (top dose mostly 32.9 µM), for inactives: top-dose activity, positive = growth rescue, hits mostly activators; S. cerevisiae expressing SARS-CoV PLpro, growth rescue; AID 485353; 330,000 compounds, 0.19% hits; calls by dose curve; further: potency means the concentration at half of the fitted maximal effect; 0% is about no effect; nearly all actives have a fitted effect of over 55% in size
LmPK inhibitor – LmPK (Leishmania mexicana) enzyme inhibition | purified LmPK, Kinase-Glo ATP luminescence, 1 h | Potency, µM (highest dose often 57.5 µM), for the others: at the top dose activity change, negative = inhibition, hits mostly inhibitors | 290,000 compounds, 0.37% hits | AID 1721; further: potency means the concentration at half of the fitted maximal effect; on the % scale 0 is the no-effect control and ±100 the full control effect
Target sequence (Q27686 whole entry, looked up): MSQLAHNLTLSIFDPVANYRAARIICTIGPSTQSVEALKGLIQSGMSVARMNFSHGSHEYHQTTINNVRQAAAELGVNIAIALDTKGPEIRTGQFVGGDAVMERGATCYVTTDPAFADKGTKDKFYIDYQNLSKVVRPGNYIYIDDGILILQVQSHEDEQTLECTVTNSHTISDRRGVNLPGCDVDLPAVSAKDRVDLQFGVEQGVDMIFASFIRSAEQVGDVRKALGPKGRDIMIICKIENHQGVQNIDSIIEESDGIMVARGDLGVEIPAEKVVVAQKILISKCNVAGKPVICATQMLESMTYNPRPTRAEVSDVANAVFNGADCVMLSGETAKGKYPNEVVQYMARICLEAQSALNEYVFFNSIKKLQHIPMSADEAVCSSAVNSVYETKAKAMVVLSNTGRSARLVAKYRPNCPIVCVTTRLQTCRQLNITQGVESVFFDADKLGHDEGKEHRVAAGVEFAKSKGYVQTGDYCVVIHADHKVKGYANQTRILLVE
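Pyruvate kinase activity monitored as ATP production (luciferase luminescence). Conditions: 0.1 nM enzyme, 0.5 mM PEP, 0.1 mM ADP, 1 h, RT; normalized against uninhibited and no-enzyme wells.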
NS1 inh – influenza NS1 inhibition; Potency, µM (titrated, usually from 46.1 µM), without a hit: at the top dose activity, positive = more growth; 270,000 compounds, 0.4% hits; calls by dose curve; further: potency means the concentration at half of the fitted maximal effect; actives are rising curves; nearly all actives have a fitted effect of over 50% in size
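Read-out: OD600 growth recovery of NS1-expressing budding yeast. Cells grown overnight at 30C in -URA glucose medium, washed, resuspended and diluted 1:100 in 2% galactose assay medium, pH 6.0. Same strain lacking NS1 served as positive control.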
TbPYK inhibitor – T. brucei pyruvate kinase inhibition | TbPYK enzyme, Kinase-Glo Plus ATP luminescence, 45 min | Potency, µM (series often up to 76.8 µM), without a hit: at the highest dose activity, negative = inhibition, hits mostly inhibitors | 410,000 compounds, 0.12% hits; further: potency means the concentration at half of the fitted maximal effect; on the % scale 0 is the no-effect control and ±100 the full control effect; nearly all actives have a fitted effect of over 50% in size
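Luminescent Kinase-Glo Plus end-point after 45 min room-temperature reaction of T. brucei pyruvate kinase started with 130 uM ADP (final). Buffer TEA 50 mM pH 7.2 with KCl, MgCl2, BSA, Tween-20; titration-based qHTS with fitted concentration-effect curves.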
The depositor's hits bear a star; ? = inconclusive; . = not tested or not shown; + = active, no number. Unless noted, the call rests on the fitted dose curve; in most records, active means well fitted curve in the direction sought with a large enough effect; inconclusive means small, poorly fitted or top-dose-only effect, or another doubt; inactive means no such curve, though single readings can be large; an effect the other way counts as inactive or inconclusive.

SMILES | Shiga inhibitor | Cycloheximide cs | SARS PLpro yeast | LmPK inhibitor | NS1 inh | TbPYK inhibitor
CC(C)CN(CCCNC(=O)c1cc(-c2cccs2)nc2ccccc12)CC(C)C | . | . | . | . | . | -3.0%
CCSc1nnc(NC(=O)C(C)(C)C)s1 | 69.5* | 29.1* | -4.4% | -3.7% | -1.6% | -1.7%
O=C(COc1ccccc1)Nc1c2c(nn1-c1ccccc1)CS(=O)C2 (configuration not stated) | -23.6 | -1.4 | 5.4% | -15.9% | ? | -3.1%
CC1=NN(C(N)=S)C(=O)C1N=Nc1cccc(C(=O)O)c1 (configuration not stated) | 9.9 | -0.4 | -2.2% | -2.1% | 17.2% | -7.5%
O=[N+]([O-])c1ccc(-c2cn(-c3ccccc3)c(=S)[nH]2)cc1 | 22.2 | -1.2 | 4.7% | -4.4% | 11.8% | -15.8%
CN1C(=O)C2(Oc3ccccc3C3CC(c4ccccc4)=NN32)c2ccccc21 (configuration not stated) | 77.8* | 27.6* | -23.0% | -4.0% | -1.7% | -25.2%
CCOC(=O)c1ccc(N2CN(CC)CNC2=S)cc1 | 11.5 | 8.8 | 10µM* | -5.1% | 4.9% | -1.4%
COc1cccc(S(=O)(=O)N(C)C[C@@H]2Oc3ncc(C#CCN(C)C)cc3C(=O)N([C@H](C)CO)C[C@H]2C)c1 | . | . | . | . | . | -5.8%
COc1cccc(C(=O)Nc2nnc(C3CCCO3)s2)c1 (configuration not stated) | 59.4* | 25.3* | 0.2% | 0.7% | -15.0% | -11.5%
Cc1ccc(C)c(Nc2nnc(-c3ccc(C)c(S(=O)(=O)NCC4CCCO4)c3)c3ccccc23)c1 (configuration not stated) | . | . | . | . | . | 0.0%
CCOc1ccc(NC(=O)c2ccc(NC(=S)NC3CC3)cc2)cc1 | 50.6* | 11.3 | 0.4% | 3.1% | . | -5.5%
O=C(O)C[C@H]1c2cc(C(F)(F)F)ccc2S(=O)(=O)N1Cc1ccccc1 | . | . | . | . | . | -0.2%
C=CCn1c(C)cc(C(=O)COC(=O)c2ccc(N)c([N+](=O)[O-])c2)c1C | 58.4* | 55.2* | -20.6% | 0.1% | 3.3% | -4.0%
COc1ccc(S(=O)(=O)NCC(c2ccc(N(C)C)cc2)N2CCCC2)cc1F (configuration not stated) | . | . | . | . | . | 1.3%
CN1CCN(/N=C/c2nc(-c3ccccc3)n3ccccc23)CC1 | 40.6* | 3.4 | 5.6% | -5.8% | 12.0% | -6.7%
O=C(Nc1nccs1)c1ccccc1N=Cc1ccccc1 | 47.9* | 24.9* | 18.8% | 5.2% | -19.5% | -14.9%
CC(=O)CN1Cc2ccccc2/C1=N\C(=O)Nc1ccccc1 | 11.3 | 16.1* | 4.3% | -0.9% | 10.3% | 4.1%
O=C(NCc1ccccc1Cl)c1cc2ccccc2o1 | . | . | . | . | . | -0.7%
CCN(CC)c1ccc(NC(=O)C2CCN(S(=O)(=O)c3cnc[nH]3)CC2)c(C)c1 | . | . | . | . | . | -7.6%
CSc1nnc(SCC(=O)N(C)c2c(N)n(Cc3ccccc3)c(=O)[nH]c2=O)s1 | . | . | 2.9% | . | . | -7.5%
CC(NC(=O)C1CCN(S(=O)(=O)N2CCC3(CC2)OCCO3)CC1)c1ccccc1 (configuration not stated) | -4.1 | -2.3 | -4.5% | 6.7% | . | 0.4%
O=[N+]([O-])c1cccc(CNc2ccc3c(c2)CCC3)c1 | + | 18.9 | -49.9% | -6.9% | 4.7% | 11.7%
O=C1CC(N2CCN(c3ccccc3)CC2)C(=O)N1c1ccc2c(c1)OCCO2 (configuration not stated) | -6.0 | 1.3 | . | -0.8% | 1.9% | -1.1%
Cc1ccccc1OCCC(=O)OCC(=O)NC1CCCCC1 | . | . | 0.4% | . | . | 6.1%
O=C(Nc1nc2ccc([N+](=O)[O-])cc2s1)C1CCCO1 (configuration not stated) | 112.4* | 36.8* | -0.9% | -4.8% | -2.2% | -1.6%
SMILES | Shiga inhibitor | Cycloheximide cs | SARS PLpro yeast | LmPK inhibitor | NS1 inh | TbPYK inhibitor
c1ccc(CSc2snnc2-c2ccccc2)cc1 | 41.5* | 44.2* | -7.5% | 4.4% | -5.4% | 4.0%
Cc1ccc(C#N)c(SCC(=O)Nc2nccs2)n1 | 68.3* | 52.6* | 0.9% | 2.0% | -1.6% | 0.8%
CCC(C)NC(=O)c1cc(-c2ccc(OC)cc2)on1 (configuration not stated) | 66.4* | 28.7* | -0.9% | -9.9% | ? | -0.1%
COc1ccc(N2C[C@H](C)[C@@H](CC(=O)Nc3ccccc3)C2=O)cc1 | . | . | . | . | . | 1.1%
Cc1ccccc1/C=N/NC(=O)Cn1cnc([N+](=O)[O-])n1 | -12.0 | -1.7 | 4.0% | 3.5% | 4.2% | -11.1%
C/C(=N\Nc1nccnc1Cl)c1ccc(F)cc1 | 84.9* | 33.1* | 0.2% | ? | 6.4% | -2.2%
CCCOC(=O)Nc1cc(OC)ccc1[N+](=O)[O-] | 22.7 | 24.6* | -2.6% | 1.2% | . | -8.9%
O=C(NC(=S)NCC1CCCO1)c1cccs1 (configuration not stated) | 25.6 | 12.5* | ? | 1.3% | 21.1% | 9.1%
CCSc1nc2ccc(OC)cc2cc1C#N | 20.2 | -1.4 | 18.9% | -2.2% | 3.4% | 0.3%
CSc1nc2c(c(=O)n1-c1ccc(C)cc1)SCC2 | 48.8 | 8.6* | -0.2% | 9.5% | -4.8% | 5.9%
O=CC1=C(c2ccccc2)Oc2ccccc2O1 | 93.7* | 38.3* | -31.1% | -4.1% | -128.0% | 2.2%
Cc1ccc(S(=O)(=O)NCc2nc3cccnc3n2Cc2ccccc2Cl)c(C)c1 | . | . | . | . | . | -4.5%
CCc1ccc(NC(=S)NCc2cccnc2)cc1 | 4.8 | 10.1 | 0.4% | -0.5% | -4.1% | -17.0%
CCSc1nnc(NC(=O)CSc2nnc(CNC(=O)c3cc(OC)c(OC)c(OC)c3)o2)s1 | -13.6 | -1.8 | 20.3% | 2.2% | 4.3% | 4.3%
CN1CCC(=NOc2ccc([N+](=O)[O-])cc2)CC1 | 94.6* | 34.3* | -1.9% | -5.1% | 3.7% | -2.5%
O=S(=O)(Nc1ccc2c(c1)OCCO2)c1cccc(F)c1 | 25.3 | 24.6* | 2.3% | -0.6% | 4.0% | 0.0%
[O-]/[N+](=C/c1ccc(F)cc1)c1ccc(Cl)cc1 | 53.4 | 54.4* | 4.5% | -8.9% | -0.9% | -5.8%
CC(=O)Nc1cccc(C(=O)N(CCc2ccccc2)Cc2ccccc2)c1 | 22.8 | 28.5* | -2.7% | -10.6% | -7.9% | 10.0%
Cc1ccc(-c2nc3ccccc3s2)cc1NC(=S)NC(=O)c1ccccc1 | 186.8* | 34.1* | 4.6% | -2.7% | -0.6% | -6.8%
COc1ccc2nc(NC(=O)C3CC(=O)N(c4ccc5c(c4)OCCO5)C3)sc2c1 (configuration not stated) | . | . | -2.1% | . | . | 1.9%
Cc1ccc(S(=O)(=O)N[C@@H](Cc2ccccc2)C(=O)N2CCC[C@@H]2C(=O)O)cc1 | -10.9 | -4.4 | 1.4% | 4.6% | 5.5% | -8.9%
Cc1ccccc1S(=O)(=O)NCc1ccc(N2CCN(C)CC2)cc1 | 18.4 | -2.7 | 0.8% | -2.9% | 2.6% | -2.7%
O=C(NCc1ccc(F)cc1)C(=O)c1cn(CC(=O)N2CCCC2)c2ccccc12 | 17.6 | 6.9 | 2.9% | -1.7% | 7.0% | 1.3%
Cc1cc(NC(=O)c2cc(C)on2)no1 | 37.1 | 8.4* | 6.1% | 1.4% | -8.0% | -2.0%
CN(C)S(=O)(=O)c1ccc(C(=O)NCCSc2ccccc2)cc1 | 151.0* | 48.1* | -4.6% | 6.1% | -3.1% | -2.4%
Clc1cccc(-c2ccc3ncnc(NCc4ccc5c(c4)OCO5)c3c2)c1 | . | . | -4.0% | . | . | .
Cc1nn(-c2ccccc2)c(Cl)c1/C=N/NC(=O)c1ccc(NS(=O)(=O)c2cccs2)cc1 | 32.2 | 20.0* | 1.1% | -3.3% | -6.0% | .
COc1ccc(NC2CCCN(C(=O)CCC(=O)c3ccc(F)cc3)C2)cc1 (configuration not stated) | 71.8 | 47.3* | -0.7% | 2.5% | 5.8% | -21.2%
